High-throughput results (PubChem BioAssay)
Hits are enriched below; roughly 7.5% of the tested compounds scored in any of these assays.
Rab9 promoter act: activates the Rab9 promoter. hit rate 2.8% among 320,000. Huh7 Rab9 promoter-luciferase reporter, luminescence, 24 h. Potency, µM (doses to about 9.22 µM), actives largely listed as activators; also: nearly all actives have a fitted effect of over 60% in size
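Rab9 promoter-driven luciferase in stably transfected Huh7 cells; 1500 cells/well rested 2 h, exposed to compound in DMSO for 24 h at 37 °C, 5% CO2. Luminescence read 10 min after adding luciferase reagent at ambient temperature.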
ELG1 genotox: inducers of genotoxicity in HEK293T ELG1-luciferase cells | HEK293T ELG1-luciferase reporter, luminescence, 16 h | Potency, µM (series often up to 46 µM), most hits filed as activators | hit rate 1.3% among 330,000 | AID 504466; also: nearly all actives have a fitted effect of over 60% in size
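DMSO vehicle served as control against compound-treated ELG1-luciferase HEK293T cells; exposure lasted 16 hr at 37 °C and 5% CO2, followed by ONE-Glo luminescence detection after 30 min.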
SMN2 splice enh: increases expression of the SMN2 splice variant | HEK293 SMN2-luciferase splicing reporter, luminescence, 30-36 h | Potency, µM (titrated, usually from 46.1 µM), hits mostly activators | hit rate 2.8% among 210,000 | AID 1458; also: nearly all actives have a fitted effect of over 55% in size
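qHTS luciferase splicing reporter: luminescence rises when SMN2 exon 7 is included in transfected HEK293 cells. Compound exposure lasted 30-36 h at 37C, with 4.5 mM final sodium butyrate as control, followed by a ONE-Glo read.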
NPC1 promoter act: activators of NPC1 promoter. hit rate 2.4% among 320,000. Huh7 NPC1 promoter luciferase reporter, 24 h. Potency, µM (series often up to 9.22 µM), most hits filed as activators; also: nearly all actives have a fitted effect of over 60% in size
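Cells: Huh7 expressing luciferase under the NPC1 promoter, 1500/well. Seeded 2 h, compound added, incubated 24 h at 37 °C. Luciferase reagent, 10 min ambient, then luminescence.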
KinaseGlo FLuc: blocks Kinase-Glo luciferase, a counter-screen artifact; Kinase-Glo luciferase, ATP luminescence, 8 min; Potency, µM (series often up to 38.3 µM), usual class: inhibitors; hit rate 0.28% among 200,000; AID 1379; also: nearly all actives have a fitted effect of over 60% in size
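Light output from Kinase-Glo luciferase with luciferin and 10 uM ATP in 50 mM imidazole pH 7.2, KCl, MgCl2, Tween 20, BSA; compound pin-delivered, 8-min ambient incubation, then luminescence read.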
FLuc counter: counter-screen for miR-21 project: firefly luciferase inhibitors or activators. purified FLuc, Km substrates, luminescence inhibition. Potency, µM (series often up to 57.5 µM), usual class: inhibitors. hit rate 6.9% among 360,000. AID 588342; also: nearly all actives have a fitted effect of over 55% in size
Target sequence (P08659 whole entry, looked up): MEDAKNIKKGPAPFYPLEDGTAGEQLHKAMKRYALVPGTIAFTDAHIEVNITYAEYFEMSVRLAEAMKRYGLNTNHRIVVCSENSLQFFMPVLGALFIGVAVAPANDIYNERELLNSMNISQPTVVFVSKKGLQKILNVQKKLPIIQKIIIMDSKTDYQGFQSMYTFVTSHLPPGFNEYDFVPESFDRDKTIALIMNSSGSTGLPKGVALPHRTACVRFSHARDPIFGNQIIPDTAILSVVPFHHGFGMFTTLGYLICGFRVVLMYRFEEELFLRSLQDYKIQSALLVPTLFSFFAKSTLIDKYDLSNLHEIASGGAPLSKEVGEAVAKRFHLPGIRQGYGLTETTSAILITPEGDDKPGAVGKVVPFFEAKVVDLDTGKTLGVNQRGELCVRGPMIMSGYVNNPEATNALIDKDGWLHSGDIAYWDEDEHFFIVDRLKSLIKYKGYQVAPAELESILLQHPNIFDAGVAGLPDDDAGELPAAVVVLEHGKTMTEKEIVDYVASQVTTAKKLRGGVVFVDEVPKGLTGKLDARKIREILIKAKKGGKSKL
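Biochemical qHTS of compounds, final roughly 60 µM downward over six points, against 10 nM purified firefly luciferase using Km concentrations of substrates (10 uM D-luciferin, 10 uM ATP) in Tris acetate pH 7.5 buffer; luminescence output.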
Each line names hits and unclear results; the compound was inactive in the other large screens. Calls follow the shape of the dose curve; as a rule, active = well fitted curve in the direction sought with a large enough effect; inconclusive = small, poorly fitted or top-dose-only effect, or another doubt; inactive = no such curve, though single readings can be large; an effect the other way counts as inactive or inconclusive.

O=C(CSc1ncc(S(=O)(=O)c2ccccc2)c(=O)[nH]1)Nc1ccccc1Cl	none (no result: SMN2 splice enh, KinaseGlo FLuc)
Cc1c(C(=O)OCc2ccc(F)cc2)sc2nc3n(c(=O)c12)CCC3	FLuc counter 15.1µM (no result: SMN2 splice enh, KinaseGlo FLuc)
C/C(=N/OC(=O)c1ccccc1)c1oc(C)nc1C	FLuc counter 12µM (no result: SMN2 splice enh, KinaseGlo FLuc)
CCN(CC)S(=O)(=O)c1cc(C(=O)N=c2sccn2C)ccc1OC	none (no result: SMN2 splice enh, KinaseGlo FLuc)
O=c1c2cn[nH]c2[nH]c(=S)n1-c1ccccc1F	Rab9 promoter act inconclusive, ELG1 genotox 6.51µM, SMN2 splice enh 14.1µM, NPC1 promoter act 2.82µM, FLuc counter 1.2µM
O=C(Nc1ccc(O)cc1C(=O)O)c1ccc2c(c1)C(=O)N(Cc1ccco1)C2=O	FLuc counter inconclusive
CCn1c(=O)n(CC)c2cc(N3CCCCC3)c(NC(=O)Nc3cc(Cl)ccc3OC)cc21	none (no result: Rab9 promoter act, ELG1 genotox, SMN2 splice enh, NPC1 promoter act, KinaseGlo FLuc)
N#CCCN(Cc1cccnc1)C(=S)NC1CC2C=CC1C2 (stereo not drawn)	none (no result: SMN2 splice enh, KinaseGlo FLuc)
Cn1c(C(=O)O)c(CC(=O)Nc2ccc3c(c2)OCCO3)c2ccccc21	ELG1 genotox inconclusive, FLuc counter 19µM
COc1cccc(NC(=O)Cn2cc(S(=O)(=O)Cc3ccccc3F)c3ccccc32)c1	none (no result: Rab9 promoter act, ELG1 genotox, SMN2 splice enh, NPC1 promoter act, KinaseGlo FLuc)
CCN1CCN(Cc2ccc(NC(=O)Nc3cccs3)cc2)CC1	Rab9 promoter act 3.98µM, ELG1 genotox inconclusive, SMN2 splice enh inconclusive, NPC1 promoter act 1µM, FLuc counter 4.78µM
O=C(NCCc1ccccc1)c1cc(-c2ccccc2)nc2n[nH]c(-c3ccccc3)c12	none (no result: Rab9 promoter act, ELG1 genotox, NPC1 promoter act, KinaseGlo FLuc)
COc1cc(/C=N/N=C2/NC(=O)C(CC(=O)O)S2)ccc1OCc1ccc(Cl)cc1 (stereo not drawn)	ELG1 genotox inconclusive, SMN2 splice enh 11µM, FLuc counter 19µM
CCc1ccccc1NC(=O)Nc1cccc(F)c1	FLuc counter inconclusive
CCN(CC)C(=O)c1cccc(NC(=O)C2CCN(C(=O)c3cccs3)CC2)c1	none (no result: Rab9 promoter act, SMN2 splice enh, NPC1 promoter act, KinaseGlo FLuc, FLuc counter)
O=C(NCc1ccccc1Br)c1ccncc1	none (no result: SMN2 splice enh, KinaseGlo FLuc)
COc1ccc(CNC(=O)C2CCN(S(=O)(=O)c3cccc4nsnc34)CC2)cc1	none (no result: SMN2 splice enh, KinaseGlo FLuc)
COc1ccc(/C=N/Nc2cc(OC)ncn2)cc1	Rab9 promoter act 1µM, ELG1 genotox 1.8µM, NPC1 promoter act 3.5µM, FLuc counter 0.95µM (no result: SMN2 splice enh, KinaseGlo FLuc)
CN(C)/C=C1\Oc2ccc3ccccc3c2C1=O	Rab9 promoter act inconclusive, SMN2 splice enh 17.8µM, NPC1 promoter act 3.16µM, FLuc counter 16.9µM
COc1ccc(Cl)cc1NC(=O)c1noc2c1CCc1ccccc1-2	none (no result: Rab9 promoter act, ELG1 genotox, NPC1 promoter act, KinaseGlo FLuc)
N/C(=N\OC(=O)c1cccs1)c1ccccc1	Rab9 promoter act inconclusive, ELG1 genotox inconclusive, SMN2 splice enh inconclusive, NPC1 promoter act inconclusive, KinaseGlo FLuc 10µM, FLuc counter 0.67µM
O=C(N/N=C/c1ccccc1C(F)(F)F)c1ccc(O)cc1	Rab9 promoter act inconclusive, ELG1 genotox inconclusive, NPC1 promoter act inconclusive, FLuc counter 11µM
COC(=O)C1C2CC3c4[nH]c5cc(OC)ccc5c4CCN3CC2CC(OC(=O)c2cc(OC)c(OC)c(OC)c2)C1OC (stereo not drawn)	none (no result: Rab9 promoter act, ELG1 genotox, SMN2 splice enh, NPC1 promoter act, FLuc counter)
COc1ccc(-c2cc(C(=O)N3CCCCCC3)c3cc(C)ccc3n2)cc1	FLuc counter 12µM (no result: SMN2 splice enh, KinaseGlo FLuc)
CSC1=NC(=O)/C(=C\c2cccc3ccccc23)S1	FLuc counter 7.57µM
C#CCN1C(=O)S/C(=C\c2ccc(-c3ccc(Cl)c(C(=O)O)c3)o2)C1=O	Rab9 promoter act 1.78µM, ELG1 genotox 16.4µM, NPC1 promoter act 0.794µM, FLuc counter 10.7µM (no result: SMN2 splice enh, KinaseGlo FLuc)
Cc1cc(C(=O)N/N=C/c2cccs2)n[nH]1	Rab9 promoter act inconclusive, ELG1 genotox inconclusive, SMN2 splice enh inconclusive, NPC1 promoter act inconclusive, FLuc counter inconclusive
O=C1/C(=C/c2cccnc2)Cc2ccc(Cl)cc21	FLuc counter 12µM (no result: SMN2 splice enh, KinaseGlo FLuc)
C/C(=N\OC(=O)c1ccccc1)c1cc(-c2ccc(Cl)cc2)no1	Rab9 promoter act 3.16µM, ELG1 genotox inconclusive, SMN2 splice enh inconclusive, NPC1 promoter act 2.82µM
C/C(=N/OC(=O)c1ccc(Cl)cc1Cl)c1oc(C)nc1C	FLuc counter 7.6µM (no result: SMN2 splice enh, KinaseGlo FLuc)
CCOc1nc(-c2ccccc2)ccc1-c1noc(-c2ccncc2)n1	none
COC(=O)[C@@]1(Cc2ccc(OC)cc2)[C@H]2c3cc(C(=O)N(C)C)n(Cc4ccc(C)c(F)c4F)c3C[C@H]2CN1C(=O)c1ccccc1	none (no result: Rab9 promoter act, ELG1 genotox, NPC1 promoter act, FLuc counter)
CCCc1nc2oc(C(=O)c3ccccc3)c(N)c2c2c1COC(C)(C)C2	none
O=C(NC(=S)Nc1cccc2[nH]ncc12)c1ccccc1	Rab9 promoter act 2.5µM, SMN2 splice enh inconclusive, NPC1 promoter act 3.2µM, FLuc counter inconclusive
O=C(N/N=C/c1cccs1)c1[nH]ncc1Br	Rab9 promoter act 4µM, ELG1 genotox 16µM, NPC1 promoter act 3.5µM, FLuc counter 21µM (no result: SMN2 splice enh, KinaseGlo FLuc)
